Compound activity deposited in PubChem BioAssay by National Center for Advancing Translational Sciences (NCATS).
TDP1 cell CPT: growth inhibition of DT40 Tdp1-/-;hTDP1 cells with camptothecin (screen for TDP1 inhibitors); chicken DT40 Tdp1-/-;hTDP1 cells + 20 nM CPT, ATP luminescence, 48 h; Potency, µM (series often up to 46.2 µM), inactives show at the highest dose activity change, negative = growth inhibition, actives largely listed as inhibitors; 12% of 420,000 active; AID 686979; further: on the % scale 0 is the no-effect control and ±100 the full control effect; nearly all actives have a fitted effect of over 55% in size
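Chicken DT40 Tdp1-/- cells complemented with human TDP1, 400 cells/well, exposed to compounds plus 20 nM camptothecin for at least 48 h at 37 C; viability read as ATP content by CellTiter-Glo luminescence.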
TDP1 cell noCPT: qHTS for Inhibitors of human tyrosyl-DNA phosphodiesterase 1 (TDP1): qHTS in cells in absence of CPT; DT40 Tdp1-/- hTDP1 cells, no CPT, ATP luminescence, 48 h; Potency, µM (doses to about 46.2 µM), without a hit: top-dose activity change, negative = growth inhibition, usual class: inhibitors; 15% of 420,000 active; AID 686978, 2013; further: on the % scale 0 is the no-effect control and ±100 the full control effect; nearly all actives have a fitted effect of over 55% in size
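Camptothecin absent (DMSO only). Human TDP1-complemented DT40 knockout cells, 400 cells/well, 37 °C for minimum 48 hr; ATP measured via CellTiter-Glo, 30 min dark incubation, luminescence.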
HepG2 tox: counter-screen for TGF-b inhibitors: cytotoxicity in HepG2 cells. HepG2 CAGA-GFP viability, ATP luminescence, 18 h. Potency, µM (titrated, usually from 46.1 µM), without a hit: at the highest dose activity change, negative = cytotoxicity, hits mostly cytotoxic. 0.76% of 410,000 active
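CellTiter-Glo luminescence gave cytotoxicity after 18 hours at 37 degrees C. The cells were HepG2 CAGA-GFP in 1% FBS DMEM, stimulated with 500 pg/mL TGF-beta after compound addition. %Activity was normalised to no-cell wells (complete cell-killing) and DMSO (no toxicity), and curves were fitted and classified.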
TGFb SMAD3 inh: TGF-b pathway inhibition; HepG2 CAGA-GFP TGF-b/SMAD3 reporter, GFP fluorescence, 18 h; TGF-beta stimulated, 500 pg/mL final; Potency, µM (titrated, usually from 46.1 µM), for inactives: at the top dose activity, negative = inhibition, most hits filed as inhibitors; 1.2% of 410,000 active; further: on the % scale 0 is the no-effect control and ±100 the full control effect; nearly all actives have a fitted effect of over 65% in size
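TGF-beta reporter screen: HEPG2 CAGA-GFP, 1% FBS, 500 pg/mL TGF-beta final, 18 h; per-cell GFP summed per well; curves fitted and categorized by class.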
S2 tox: cell viability loss in ATXN counter-screen | S2 cells (HEK-293 line with an ATXN2-luciferase reporter) viability, CellTiter-Fluor protease fluorescence, 24 h | Potency, µM (titrated, usually from 56.7 µM), most hits filed as cytotoxic | 0.49% of 400,000 active | AID 651635; further: nearly all actives have a fitted effect of over 40% in size
ATXN2 expr inh: inhibitors of ATXN2 expression | HEK-293 ATXN2-luciferase reporter, luminescence, 24 h | Potency, µM (highest dose often 57 µM), inactives show at the highest dose activity change, negative = inhibition, usual class: inhibitors | 0.72% of 360,000 active; further: on the % scale 0 is the no-effect control and ±100 the full control effect; nearly all actives have a fitted effect of over 55% in size
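ATXN2-luciferase reporter cells (luciferase flanked by upstream and downstream ATXN2 gene portions) were treated 24 h at 37 °C with compounds at up to 57 uM. SteadyGlo luminescence gave expression; GF-AFC fluorescence gave viability.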
Numbers without * were called inactive; i = inactive; u = inconclusive; x = no result shown; ! = a repeat was not active. Hits are enriched below; roughly 17% of the tested compounds scored in any of these assays. The call rests on the fitted dose curve; in most records, active means well fitted curve in the direction sought with a large enough effect; inconclusive means small, poorly fitted or top-dose-only effect, or another doubt; inactive means no such curve, though single readings can be large; an effect the other way counts as inactive or inconclusive. Potency means the concentration at half of the fitted maximal effect.

SMILES	TDP1 cell CPT	TDP1 cell noCPT	HepG2 tox	TGFb SMAD3 inh	S2 tox	ATXN2 expr inh
CC(C)(C)NC(=O)C(c1ccco1)N(C(=O)Cn1nnc(-c2ccc(F)cc2)n1)c1ccccc1 (stereo unspecified)	u	u	-1%	4%	i	-12%
CCOc1ccc(CNC(=O)c2cccc(NC(=O)N3CCSc4ncccc43)c2)cc1OC	16µM*	16µM*	-21%	-1%	x	x
COc1cccc(Nc2ccc([N+](=O)[O-])c3nonc23)c1	u	-12%	1%	-23%	u	-12%
CCSc1nc2cc(S(=O)(=O)N3CCOCC3)ccc2o1	u	u	1%	-1%	i	-7%
COc1ccc2oc(C(=O)OC(C)C(=O)N3C(C)CCCC3C)c(C)c2c1 (stereo unspecified)	u	21µM*	-3%	12%	u	-28%
CCOc1ccccc1NC(=O)c1cnn2c(C(F)F)cc(-c3ccccc3)nc12	15µM*	23µM*	-27%	0%	i	12%
O=C(c1ccco1)N1CCN(C(=O)c2ccc(-c3cccc(C(F)(F)F)c3)o2)CC1	u	21µM*	-2%	-10%	i	7%
O=C(CN1CCOCC1)Nc1cc(C(F)(F)F)ccc1Cl	-23%	-22%	-2%	33%	i	-7%
CCC/C=C1/CCCOC(C(=O)NCc2ccccc2)(C(F)(F)F)C1 (stereo unspecified)	u	u	-14%	u	i	-4%
Cc1onc(-c2ccccc2Cl)c1C(=O)Oc1ccc(Br)cc1	-22%	-19%	-42%	u	i	0%
CN[C@H]1C[C@H]2c3cc(N4CCN(C)CC4)ccc3CCN2C(=O)[C@H]1[C@H](C)O	-12%	-11%	-4%	-1%	i	8%
Cc1cccc(OCCC(=O)Nc2ccc(C)c(S(=O)(=O)N3CCOCC3)c2)c1	u	u	-23%	u	i	x
Cc1cccc(C)c1OCc1nc2c3cnn(-c4ccccc4Br)c3ncn2n1	10µM*	u	-24%	x	x	x
Cc1nnc(NC(=O)CSc2nccn2-c2ccc(Cl)cc2)s1	u	-12%	-27%	-10%	x	x
O=C(COc1cccc(Cl)c1)Nc1nc(-c2ccc(S(=O)(=O)N3CCOCC3)cc2)cs1	21µM*	12µM*	1%	14%	i	u
Cc1ccc(C(=O)N(c2ccccc2)C2CC(C)N(C(=O)c3ccco3)c3ccccc32)cc1 (stereo unspecified)	7.3µM*	4.6µM*	-5%	-24%	u	u
CCc1nc(CNC(=O)C2CCC(=O)N(CCc3ccc(OC)cc3)C2)cs1 (stereo unspecified)	5%	6%	1%	4%	i	7%
Cc1cc(C)n(CC(=O)N/N=C/c2cc([N+](=O)[O-])ccc2O)n1	21µM*	15µM*	1%	-11%	i	u
CC(NC(=O)Nc1cc(Cl)ccc1Cl)c1c(-n2cccc2)sc2c1CCCC2 (stereo unspecified)	u	18µM*	-15%	-17%	i	-10%
Cc1ccc(S(=O)(=O)c2nc(Nc3ccccc3)sc2Cl)cc1	u	u	-31%	u	i	-31%
CCCOc1ccc(CNC(=S)Nc2ccccc2)cc1Cl	u	16µM*	-20%	0%	i	0%
CSc1ccccc1OCc1cc(C(=O)N(C)CCn2nc(C)cc2C)no1	15µM*	21µM*	-19%	-7%	i	13%
CCOC(=O)c1cn2nc(-c3ccc(OCC)cc3)cc2nc1C1CCN(C(=O)OC(C)(C)C)CC1	u	16µM*	4%	-5%	i	-15%
CCn1c(O)c(N=NC(=O)c2cccnc2)c2cc(Br)ccc21	u	23µM*	-19%	-20%	i	10%
COc1c(C(=O)Nc2ccccc2N2CCOCC2)cc2ccccc2c1Br	u	23µM*	-1%	u	i	-21%
SMILES	TDP1 cell CPT	TDP1 cell noCPT	HepG2 tox	TGFb SMAD3 inh	S2 tox	ATXN2 expr inh
O=C(Oc1ccccc1)N1CCC2(CC1)CCN(c1ccccn1)CC2	16µM*	u	x	x	x	x
COc1ccccc1Nc1nn2c(=O)c3ccc(C(=O)N4CCCC(C)C4)cc3nc2s1 (stereo unspecified)	12µM*	23µM*	8%	-27%	32µM*!	u
Cc1nc2c(C(=O)NCc3ccccc3)cnn2c(C)c1Cc1ccc(F)cc1	7.3µM*	8.2µM*	-14%	-1%	i	4%
COCCn1c(SCc2nc3ccccc3c(=O)[nH]2)nc2ccccc2c1=O	u	u	-11%	-3%	i	10%
CCc1cc2c(cc3c(=O)n(CC(=O)NC(C)C)nc(CC)n32)s1	u	16µM*	-6%	0%	x	x
CCc1c(C)nc2ncnn2c1NCCc1ccc(OC)c(OC)c1	15µM*	13µM*	0%	u	i	-2%
COc1ccccc1C(=O)NC(=S)Nc1ccc(NC(=O)c2ccco2)cc1	-22%	u	4%	4%	i	-28%
COc1cc(-c2nnc(SCc3ccccc3Cl)o2)cc(OC)c1OC	u	u	-2%	10%	i	25%
COc1ccccc1/C=C/C=N/n1c(-c2ccc(F)cc2)n[nH]c1=S	u	-26%	18%	-4%	i	-9%
O=C(OCn1nnc2ccccc2c1=O)c1cc(-c2ccccc2Cl)nc2ccccc12	-19%	-3%	4%	16%	i	4%
CCCOc1ccc(C2C(=O)N(C3CCC(C)CC3)CC(=O)N2Cc2cccc(OC)c2)cc1OC (stereo unspecified)	u	u	-2%	0%	x	x
O=C(Nc1ccc(S(=O)(=O)N2CCCCC2)cc1)c1ccccc1Cl	u	26µM*	-35%	-5%	i	0%
CCCC12CN3CC(C)(CN(C1)C3c1cn(C)c3ccccc13)C2=O (stereo unspecified)	u	u	2%	-6%	i	-4%
C/C(=N/NC(=O)C1COc2ccccc2O1)c1ccc(Br)s1 (stereo unspecified)	0%	-6%	5%	2%	i	-23%
COC(=O)c1ccccc1NC(=O)C12CC3CC(C1)CC(n1cnc(Cl)n1)(C3)C2	21µM*	16µM*	-38%	-5%	i	-9%
